# Source: PubChem BioAssay AID1942 (Johns Hopkins Ion Channel Center, 2009)
# The whole screen tested about 2,400 compounds, of which about 580 (24%) were called active.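 The calls were made as follows: active = activity change at or above the mean plus 3 SD of buffer wells without dofetilide, per plate; inactive = the rest.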 The list is a sample of the results.
# Biological target: Potassium voltage-gated channel subfamily KQT member 2 (Rattus norvegicus) (UniProt O88943)
# Test: KCNQ2 potentiation in CHO cells – cell-based, FluxOR thallium flux, counter-screen for hERG block protector project, confirmation (AID 1942);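 as to activity change, less the hit threshold: normalized value minus buffer-control mean plus three SD of buffer wells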
# Details: FluxOR thallium flux fluorescence, at 10 µM, stronger effect = higher value
# Potassium voltage-gated channel subfamily KQT member 2 (Rattus norvegicus), sequence (O88943 whole entry, looked up): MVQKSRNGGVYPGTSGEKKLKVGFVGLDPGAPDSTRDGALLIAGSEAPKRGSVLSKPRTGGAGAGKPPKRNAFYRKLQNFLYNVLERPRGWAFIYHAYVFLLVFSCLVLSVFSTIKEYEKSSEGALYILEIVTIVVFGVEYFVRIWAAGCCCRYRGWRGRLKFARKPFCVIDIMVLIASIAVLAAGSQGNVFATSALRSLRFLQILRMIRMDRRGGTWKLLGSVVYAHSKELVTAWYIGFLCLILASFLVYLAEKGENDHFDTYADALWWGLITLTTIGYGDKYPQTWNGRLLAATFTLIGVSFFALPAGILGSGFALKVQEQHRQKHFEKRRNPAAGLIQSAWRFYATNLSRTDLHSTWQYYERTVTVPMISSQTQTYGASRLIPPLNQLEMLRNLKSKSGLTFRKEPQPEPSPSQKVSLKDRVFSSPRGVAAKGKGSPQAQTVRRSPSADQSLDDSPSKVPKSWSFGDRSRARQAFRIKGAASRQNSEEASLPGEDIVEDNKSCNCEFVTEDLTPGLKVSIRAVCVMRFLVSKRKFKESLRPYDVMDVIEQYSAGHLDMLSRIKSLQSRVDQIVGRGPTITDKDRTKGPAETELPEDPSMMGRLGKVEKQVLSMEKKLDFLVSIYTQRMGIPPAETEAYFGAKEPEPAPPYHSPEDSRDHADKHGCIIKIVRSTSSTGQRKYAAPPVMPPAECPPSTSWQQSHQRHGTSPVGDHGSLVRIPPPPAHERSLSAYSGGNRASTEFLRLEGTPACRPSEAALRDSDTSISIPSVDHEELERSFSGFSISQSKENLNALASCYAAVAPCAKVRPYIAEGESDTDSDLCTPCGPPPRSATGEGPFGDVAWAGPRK
SMILES,activity change,"activity change, less the hit threshold"
COc1ccc2c(c1)/C(=C/c1cnc[nH]1)C(=O)N2,,0.2% (active)
COc1ccc(OC)c(N2C(=O)/C(=C/c3ccco3)C(=O)NC2=S)c1,-13.8% (inactive),
O=C1NC(=O)N(CCNc2ncc(C(F)(F)F)cc2Cl)C(=O)C1Cc1ccc(Cl)cc1 (stereo not given),-25.6% (inactive),
CC/C(=C\C=C\[C@@H]1C=C[C@@H]2CCC[C@H]2[C@@H]1C(=O)c1ccc[nH]1)[C@@H]1O[C@@H]([C@@H](C)C(=O)O)CC[C@@H]1C,,166% (active)
O=C(O)CCC(=O)NCCC1=c2ccccc2=N/C1=C\c1c(O)n(Cc2ccc(F)cc2)c(=S)[nH]c1=O,-17.9% (inactive),
O=C1NC(=S)N(c2ccc(F)cc2)C(=O)/C1=C/c1ccco1,0.7% (active),
CCOC(=O)c1c(NS(=O)(=O)c2ccccc2)n(CCCOC)c2nc3ccccc3nc12,,-27.8% (inactive)
N#CCCn1cc(C(=O)Nc2ccccc2Cl)c(-c2ccc(F)cc2)n1,,-16.8% (inactive)
O=C1NC(=O)C(=Cc2ccc(-c3cc(Cl)ccc3[N+](=O)[O-])o2)C(=O)N1,-15.8% (inactive),
COc1cccc(OC)c1C(=O)Nc1nc(N)n(-c2ccccc2)n1,,-9.7% (inactive)
COc1ccc(CN2CCCC(C(=O)c3sccc3C)C2)cc1O (stereo not given),,-26.3% (inactive)
O=C1NC(=O)N(c2ccccc2)C(=O)/C1=C/c1ccc(Sc2ccccc2)o1,-16.9% (inactive),
Cc1ccccc1N1C(=O)/C(=C/c2ccco2)C(=O)NC1=S,-6.4% (inactive),
C=CCN1C(=O)/C(=C/c2ccc(Br)s2)C(=O)NC1=S,-20.2% (inactive),
O=C(COc1ccc(Br)cc1)N1CCN(Cc2ccc3c(c2)OCO3)CC1,,-18.6% (inactive)
COc1ccc(-c2nc(CSCC(=O)N3CCC4(CC3)OCCO4)c(C)o2)cc1OC,-18.2% (inactive),
O=c1c2ccccc2[nH]c(=S)n1-c1ccc2c(c1)OCCO2,,-18.7% (inactive)
CN(C)C(=O)O/N=C(\N)COc1ccc(C(C)(C)C)cc1,,-13% (inactive)
O=C(Cn1ncc2c3ccccc3n(Cc3ccccc3F)c2c1=O)N1CCC2(CC1)OCCO2,37% (active),
O=c1[nH]c(=S)[nH]c(O)c1/C=C1/C=c2ccccc2=N1,-27.3% (inactive),
